Experimental data as given in PubChem BioAssay AID2006 (Sanford-Burnham Center for Chemical Genomics, 2009).
Screen size: about 290,000 compounds; about 1,000 (0.34%) were called active. Rule as the data show it: active = inhibition above about 50% (passing the limit was not always enough); inconclusive = no clear call, values can overlap the other calls. The full list was thinned out, with actives kept by preference.

What follows are molecules tested against SUMO-conjugating enzyme UBC9 (Homo sapiens) (UniProt P63279) (assay: inhibitors of in vitro SUMOylation cascade, primary screen, biochemical, HTRF, uHTS (AID 2006)). Details: HTRF SUMOylation assay, SAE1/SAE2 + UBC9, in vitro; at 35 µM; stronger effect = higher value.
SUMO-conjugating enzyme UBC9 (Homo sapiens), sequence (P63279 whole entry, looked up): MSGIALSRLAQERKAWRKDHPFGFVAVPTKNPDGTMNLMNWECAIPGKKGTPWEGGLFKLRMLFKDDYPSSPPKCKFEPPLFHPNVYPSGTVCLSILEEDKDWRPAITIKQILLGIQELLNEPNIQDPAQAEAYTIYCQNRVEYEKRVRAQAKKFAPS

Row | Structure (SMILES) | inhibition
1 | Cc1cccc(N2C(=O)NC(=O)/C(=C\c3cnn(-c4ccccc4)c3)C2=O)c1 | -3.4% (inactive)
2 | CC1CCC(N(C)C2CCN(C)CC2)CC1 (stereo not given) | 9.4% (inactive)
3 | CC(c1ccccc1)(c1ccccc1)c1ccncc1 | 4.4% (inactive)
4 | COc1cccc(N2C(=O)NC(=O)/C(=C\c3ccc([N+](=O)[O-])s3)C2=O)c1 | 41.7% (inactive)
5 | O=C1NC(=O)N(c2ccccc2)C(=O)/C1=C/c1ccc([N+](=O)[O-])s1 | 51.6% (active)
